Results as given in PubChem BioAssay (Tox21).
Records with an inconclusive call do not appear. Values without a mark were called inactive. Calls of active or inactive are those of the source. Calls follow the shape of the dose curve; as a rule, active = well fitted cell-killing curve with a large enough effect in the repeat runs; inconclusive = weak or mixed curves, or effect the other way; inactive = flat fitted curve, though single readings scatter.

assay: qHTS RealTime-Glo MT Cell Viability Assay in HEK293 cells - 24 hour (AID 1224886); settings: RealTime-Glo luminescence; series mostly up to 76.8 µM; activity change, negative = cytotoxicity: at the top concentration; also: nearly all actives have a fitted effect of over 50% in size; as to activity change, negative = cytotoxicity: top concentration of the series differs between compounds
Description: National Center for Advancing Translational Sciences [NCATS]
NIH Chemical Genomics Center [NCGC]
U.S. Environmental Protection Agency [EPA]
National Institutes of Environmental Health Sciences [NIEHS]
National Toxicology Program [NTP]
U.S. Food and Drug Administration [FDA]
Measure of cell viability is critical in the cell-base assay. Analysis of cell viability is necessary for the characterization of cell responses to cytotoxic drugs and environmental stress. A RealTime-Glo MT Cell Viability Assay to monitor cell viability in real time of continues cell culture during 40 hours of compound treatment was used to screen Tox21 10K library compounds in Hek293 cells. The RealTime-Glo MT Cell Viability Assay is a nonlytic, homogeneous, bioluminescent method to measure cell viability in real time using a simple, plate-based method. The assay involves adding NanoLuc luciferase and a cell-permeant prosubstrate to cells in culture. Viable cells reduce the proprietary prosubstrate to generate a substrate for NanoLuc luciferase. This substrate diffuses from cells into the surrounding culture medium, where it is rapidly used by the NanoLuc Enzyme to produce a luminescent signal. The signal correlates with the number of viable cells, making the assay well suited for cytotoxicity studies.
Tox21 Assay Protocol Summary:
The mixture of Hek293 cell suspension and reagents were dispensed at 600cells/6 ul/well in 1536-well tissue culture treated black solid bottom plates using a Multidrop dispenser. After the assay plates were incubated at a 37 C/5% CO2 incubator for 5 hours, 23 nL of compounds dissolved in DMSO, positive and negative controls was transferred to the assay plate by a pintool work station. The plates were incubated at 37 C for 40 hours. The luminescence intensity were measured at 0h, 8h, 16h, 24h, 32h and 40h time points using ViewLux plate reader during compound treatment.
% is scaled to controls: 0 for no effect and ±100 for the full control effect; potency is read from the fitted curve at half-maximal effect.

Row | SMILES | activity change, negative = cytotoxicity | Potency
1 | Cc1c(Cl)cccc1Nc1ccccc1C(=O)O | 9.23% [at 35.3 µM] | –
2 | CC/C=C\CCO | 11.7% | –
3 | CC1(C)C(=O)NC(=O)N1CO | 8.48% | –
4 | O=C(Cl)c1cc(Cl)cc(Cl)c1 | -5.58% | –
5 | O=C(O)c1cc(C(=O)O)c(C(=O)O)cc1C(=O)O | 6.32% | –
6 | CC(C(=O)O)c1ccc(/C=C2\CCCCC2=O)cc1 (stereo not given) | 16.6% [at 35.3 µM] | –
7 | Cc1ccc2ccccc2c1[N+](=O)[O-] | 1.95% | –
8 | CCOC(C)OCC | -0.106% | –
9 | C[Si](C)(C)O[Si](C)(C)O[Si](C)(C)C | 4.47% | –
10 | Cc1c(Nc2ncccc2C(=O)O)cccc1C(F)(F)F | 6.16% [at 35.3 µM] | –
11 | Cc1c(Cl)cccc1[N+](=O)[O-] | -4.48% | –
12 | N#C[C@@H]1CC(F)(F)CN1C(=O)CNC1CC2CCC(C1)N2c1ncccn1 (stereo not given in full) | 7.6% | –
13 | COc1ccc(CN(CCN(C)C)c2ncccn2)cc1 | 0.904% [at 35.3 µM] | –
14 | O=C(OCCOCCOCCOC(=O)c1ccccc1)c1ccccc1 | 9.39% | –
15 | c1ccc(-c2ccc(-c3ccccc3)cc2)cc1 | 0.629% [at 15.8 µM] | –
16 | CC(C)(C)c1ccc(CCC=O)cc1 | -1.28% | –
17 | Nc1ccc(C(=O)Oc2ccccc2)c(O)c1 | -13.2% [at 35.3 µM] | –
18 | CCCCCCCCOCCCN | -0.325% | –
19 | C=C(C)C(=O)OCCCCCCCCCCOC(=O)C(=C)C | -14.6% | –
20 | COc1ccc(/C=C/S(=O)(=O)NC(=O)c2ccc(C)cc2Cl)cc1 | 1.06% | –

Row | SMILES | activity change, negative = cytotoxicity | Potency
21 | Cc1cccc(C)c1NC(=O)CN1CCCC1 | 5.99% [at 35.3 µM] | –
22 | COC(=O)Cc1cccc2ccccc12 | -1.8% | –
23 | C/C(=C(\CCO)SS/C(CCO)=C(\C)N(C=O)Cc1cnc(C)nc1N)N(C=O)Cc1cnc(C)nc1N | 9.35% [at 35.3 µM] | –
24 | CC(=O)Nc1ccccc1O | -3.7% | –
25 | C/C(=C\C(C)CC(C)CC(C)C)C1CC(=O)OC1=O (stereo not given) | -11% | –
26 | CC(=O)c1cccnc1 | 1.26% | –
27 | CCOc1ccccc1O | – | 19.5 µM (active)
28 | O=C(O)CNc1ccccc1 | 0.613% | –
29 | CC(C)=CCCC(C)C=O (stereo not given) | 5.37% | –
30 | COC(=O)c1cc(Cl)ccc1[N+](=O)[O-] | 6.38% | –
31 | CC/C=C/CCO | 0.627% | –
32 | Cc1ccccc1CCO | -0.322% | –
33 | CC1(C)CC(O)CC(C)(C)N1[O] | 1.17% | –
34 | C=C[Si]1(C)O[Si](C)(C=C)O[Si](C)(C=C)O[Si](C)(C=C)O1 (stereo not given) | 0.0516% | –
35 | CNc1ccccc1 | -1.06% | –
36 | C=CC(=O)NC(C)(C)C | -2.28% | –
37 | CCCC(=O)OCCC(C)C | -0.639% | –
38 | CCC(C)CCCC(C)(C)O (stereo not given) | 22.2% | –
39 | CCC[Si](OC)(OC)OC | -2.61% | –
40 | CCCC1CCOC(C)S1 (stereo not given) | 0.151% | –
